Measurements as given in PubChem BioAssay AID778 (Sanford-Burnham Center for Chemical Genomics, 2007).
Hit rate of the full screen: of about 96,000 compounds, about 20,000 (21%) were called active.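 The calls were made as follows: active = CYP2C19 inhibition above a set limit at 5 µM in the primary screen (cut at about 50% in these data); inactive = the rest.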 A selection follows.

These compounds were tested against Cytochrome P450 2C19 (Homo sapiens) (UniProt P33261) (assay: blockers of cytochrome P450 2C19 activity – biochemical, luminescence, ADME assay, primary screen (AID 778;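 also: plate controls were negative control wells for no effect and 2.5 mM tranylcypromine positive control for full effect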)). Conditions: CYP2C19 Supersomes, luciferin-H EGE luminescence, 30 min; at 5 µM; stronger effect = higher value.
Sequence of Cytochrome P450 2C19 (Homo sapiens) (P33261 whole entry, looked up): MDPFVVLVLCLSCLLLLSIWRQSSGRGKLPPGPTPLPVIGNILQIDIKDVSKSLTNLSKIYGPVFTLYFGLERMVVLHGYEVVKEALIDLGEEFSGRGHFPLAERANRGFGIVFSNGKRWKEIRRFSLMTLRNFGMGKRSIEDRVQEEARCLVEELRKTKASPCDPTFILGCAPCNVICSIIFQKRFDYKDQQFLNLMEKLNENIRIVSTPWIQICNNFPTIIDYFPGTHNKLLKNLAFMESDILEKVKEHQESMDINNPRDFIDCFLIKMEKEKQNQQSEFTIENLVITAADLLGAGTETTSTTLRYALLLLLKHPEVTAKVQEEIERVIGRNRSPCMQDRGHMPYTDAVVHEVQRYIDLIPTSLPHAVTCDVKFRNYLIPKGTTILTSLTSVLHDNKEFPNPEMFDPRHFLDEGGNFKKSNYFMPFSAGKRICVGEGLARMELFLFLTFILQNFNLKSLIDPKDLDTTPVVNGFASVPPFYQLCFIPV

SMILES | inhibition
C=C(C)COc1ccc(-c2n[nH]c(C)c2-c2ccccc2)c(O)c1 | 33.7% (inactive)
Cc1nn(C)cc1C(=O)NNC(=S)Nc1ccc(Cl)cc1 | 8.5% (inactive)
Cc1cc(C)nc(N2C(=O)CC(Cc3ccccc3)C2=O)n1 (stereo unspecified) | 15.5% (inactive)
CCOC(=O)c1c(C)nc(-c2ccccc2)nc1NC(=O)C(C)C | 37.3% (inactive)
COc1ccc(-c2cc(C(=O)NC(C(=O)O)C(C)C)c(C)o2)cc1OC (stereo unspecified) | 6.4% (inactive)
CCOC(=O)N1CCN(C(=O)c2ccc(CN(c3ccc(C)c(C)c3)S(C)(=O)=O)cc2)CC1 | 57.3% (active)
CCOC(=O)c1c(NC(=O)c2ccc(N3CCOCC3)c([N+](=O)[O-])c2)sc(C)c1C | 2.9% (inactive)
COC(=O)Cc1nc2ccccc2[nH]1 | 3% (inactive)
O=C1CC(c2ccccc2)C(=O)N1c1cccc(O)c1 (stereo unspecified) | 60.7% (active)
CCCCSc1nnc(-c2ccc(C)cc2)o1 | 49.4% (inactive)
O=C(CN(c1ccccc1)S(=O)(=O)c1ccc(Cl)cc1)Nc1ccccc1C(=O)N1CCCC1 | 86.7% (active)
COc1ccc(CCn2c(NCCCN3CCOCC3)nc3c2c(=O)[nH]c(=O)n3C)cc1 | 25.2% (inactive)
CCN1C(=O)CS/C1=N\c1nccs1 | 19% (inactive)
Fc1c(F)c(C(F)(F)F)c(F)c(F)c1N1CCN(c2ccc3nnc(C(F)(F)F)n3n2)CC1 | 0.5% (inactive)
COc1ccc2c(c1)cc1n2CCN=C1NN | 92.9% (active)
Cc1ccc(NC(=O)c2cc(-c3ccc(C)o3)nc3ccccc23)nc1 | -3.9% (inactive)
CCCCSc1nnc(-c2ccc(NC(=O)CC)cc2)n1C | 21.4% (inactive)
CC1CCCCC1NC(=O)CSc1nnc(N)s1 (stereo unspecified) | 4% (inactive)
Cc1cc(C)c2c3c(sc2n1)C(c1ccccc1)C(C#N)=C(N)O3 (stereo unspecified) | -7.9% (inactive)
CCOc1ccccc1NC(=O)C1CCN(S(=O)(=O)c2c(C)nn(C)c2C)CC1 | 44.7% (inactive)
Cc1oc2nc(SCC(=O)NCc3cccnc3)nc(N)c2c1C | 8% (inactive)
CC(=O)N(CN1C(=O)C2CC=CCC2C1=O)c1cccc(Cl)c1 (stereo unspecified) | 46.5% (inactive)
CCNC(=S)N1CCN(C(=O)c2ccco2)CC1 | 5.5% (inactive)
C=CCn1c(Cn2nnc3ccccc32)nnc1SCC(=O)N/N=C/c1cc(Br)cc(OC)c1O | 22.7% (inactive)
COC(=O)c1ccc(N(CC(=O)NC2CCCC2)C(=O)CNC(=O)c2ccco2)cc1 | -6.6% (inactive)
OCCN1CCOCCOCCN(CCO)CCN(CCO)CC1 | 16.6% (inactive)
